Where “and” joins values, the source holds several entries; their conditions need not be identical. Equal values may be shown once.
Key:
Test in all cases: cell viability relative to vehicle control; higher = less cytotoxic
Conditions in all cases: 10 µM
K562 = system: K562
Outline: (§1)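 Four leukaemia lines, as CRISPR-edited mutant clones and isogenic wild-type clones, were tested against Selleck bioactive, kinase and epigenetic probe libraries after removal of identity-inconsistent compounds. Cells were exposed to a single 10 µM dose for 48 h, and CellTiter-Glo luminescence was then read. Viability was calculated relative to the on-plate vehicle control.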

MARIMO = system: MARIMO
Outline: as §1

MOLM14 = system: MOLM14
Outline: as §1

OCI-AML2 = system: OCI-AML2
Outline: as §1

SMILES | cell viability (K562; SRSF2 genotype: SRSF2 P95H/wt) | cell viability (K562; SRSF2 genotype: SRSF2 wt/wt) [%] | cell viability (MARIMO; SRSF2 genotype: SRSF2 P95H/wt) [%] | cell viability (MARIMO; SRSF2 genotype: SRSF2 wt/wt) [%] | cell viability (MOLM14; SRSF2 genotype: SRSF2 P95H/wt) [%] | cell viability (MOLM14; SRSF2 genotype: SRSF2 wt/wt) [%] | cell viability (OCI-AML2; SRSF2 genotype: P95H/wt) [%] | cell viability (OCI-AML2; SRSF2 genotype: wt/wt) [%]
CC1=C(C(=O)OCCN(Cc2ccccc2)c2ccccc2)C(c2cccc([N+](=O)[O-])c2)C(P2(=O)OCC(C)(C)CO2)=C(C)N1 (stereo not drawn) [Efonidipine] | 78.8% and 87.3% | 83.7 | 95.5 | 98.4 | 82.2 | 95.7 | 104 | 82.3
NC(=O)c1cccc(N)c1 [INO-1001 (3-Aminobenzamide)] | 96.6% and 95.7% | 94.7 | 99.5 | 97.8 | 100 | 96.6 | 94.7 | 98.8
CN(CCOc1ccc(NS(C)(=O)=O)cc1)CCc1ccc(NS(C)(=O)=O)cc1 [Dofetilide (Tikosyn)] | 97.8% and 97% | 101 | 97 | 104 | 95.8 | 101 | 99 | 107
CN(C)c1cc(NC(=O)CNC(C)(C)C)c(O)c2c1CC1CC3C(N(C)C)C(=O)C(C(N)=O)=C(O)C3(O)C(=O)C1=C2O (stereo not drawn) [Tigecycline] | 94.1% | 97.6 | 94.9 | 97.2 | 99.2 | 96.9 | 106 | 95.7
CC1(C)CC[C@]2(C(=O)O)[C@H](O)C[C@]3(C)C(=CC[C@@H]4[C@@]5(C)CC[C@H](O)C(C)(C)[C@@H]5CC[C@]43C)[C@H]2C1 [Echinocystic acid] | 93.8% and 87.5% | 89 | 87.1 | 99.2 | 85.1 | 90.4 | 82.8 | 94.6
CCNC(=O)[C@@H]1CCCN1C(=O)[C@H](CCCN=C(N)N)NC(=O)[C@H](CC(C)C)NC(=O)[C@@H](CC(C)C)NC(=O)[C@H](Cc1ccc(O)cc1)NC(=O)[C@H](CO)NC(=O)[C@H](Cc1c[nH]c2ccccc12)NC(=O)[C@H](Cc1cnc[nH]1)NC(=O)[C@@H]1CCC(=O)N1 [S3718 Leuprolide Acetate.cdx] | 104% and 107% | 102 | 110 | 112 | 103 | 105 | 102 | 108
OC[C@H]1O[C@@H](Oc2cc3c(O)cc(O)cc3[o+]c2-c2ccc(O)c(O)c2)[C@H](O)[C@@H](O)[C@@H]1O [Cyanidin-3-O-glucoside chloride] | 93.5% and 89% | 87.1 | 91.6 | 92.6 | 90.4 | 91.1 | 83 | 86.2
C[C@H]1C[C@@H]2[C@H]([C@@H](O)C[C@@]3(C)[C@H]2CC[C@]3(O)C(=O)CO)[C@@]2(C)C=CC(=O)C=C12 [Methylprednisolone] | 100% and 106% | 103 | 110 | 103 | 95.8 | 98.8 | 99.8 | 107
O=c1cc(-c2ccc(O)c(O)c2)oc2c([C@@H]3O[C@H](CO)[C@@H](O)[C@H](O)[C@H]3O)c(O)cc(O)c12 [Orientin] | 104% and 101% | 101 | 100 | 97.3 | 103 | 103 | 98.8 | 100
Cc1c(C)c2c(c(C)c1OC(=O)CCC(=O)OCCOCCOCCO)CCC(C)(CCCC(C)CCCC(C)CCCC(C)C)O2 (stereo not drawn) [Tocofersolan] | 78.2% and 80.7% | 92.4 | 80.3 | 63.5 | 87.2 | 97.2 | 59.5 | 77.4
NC(N)=Nc1nc(CSCC/C(N)=N/S(N)(=O)=O)cs1 [Famotidine (Pepcid)] | 105% and 106% | 109 | 111 | 106 | 103 | 107 | 107 | 107

— the supplement of paper PMC10981050
